# This is a sample that favours compounds with a hit; in the whole collection about 6.8% have one here.
# Abs 340nm: compound absorbs light at 340 nm | compound absorbance at 340 nm, fold over control | fold change at 10 µM | 65,000 tested, under 10 active | AID 708;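 active = at 10 µM dose, initial 340 nm absorbance at least 2 fold that of control wells; inactive = change under 2 fold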;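 note: initial absorbance extrapolated from kinetic A340 decline of NADH oxidation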
# Autofluor 339: intrinsic fluorescence of library compounds, ex339/em460 – biochemical, MLSMR library, data from DPM-DC assay, artefact control, profiling panel. compound autofluorescence, ex339/em460 nm, NADH buffer; stronger effect = higher value; 1 = no-compound wells, NADH background. fluorescence fold increase at 10 µM. hit rate 5.5% among 65,000;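 active = at 10 µM, mean starting fluorescence two-fold or more over control wells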;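 note: signal is the first read of a kinetic run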
# NADH enzymes: inhibitors of enzymes used to reach an NAD/NADH endpoint | coupled PK/LDH NADH assays, four targets | IC50, µM (titrated, usually from 10 µM) | hit rate 0.02% among 65,000;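 active = single-dose screening hits from any of four coupled enzyme assays that gave an IC50 when retested across doses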;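 note: the DPM-DC format reads NADH fluorescence rather than 340 nm absorbance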
# DPM-DC inhibit: S. pneumoniae DPM-DC inhibition; purified DPM-DC, PK/LDH coupled NADH fluorescence; calls only at 10 µM; hit rate 0.49% among 65,000; AID 556;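 active = the 320 compounds with the highest percent inhibition in the single-dose primary screen, excluding strongly autofluorescent ones, cut at about 32% in these data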;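 note: kinetic rate of NADH fluorescence loss reporting ADP formed by the decarboxylase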
# Spn PMK inh: S. pneumoniae PMK inhibition; AID 539; hit rate 0.49% among 65,000; purified PMK, PK/LDH-coupled NADH absorbance 340 nm; inhibition, % at 10 µM;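 active = top-ranked compounds by inhibition in the single 10 µM screen, taking a fixed number of the strongest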
# MK inhibit: blocks S. pneumoniae mevalonate kinase | hit rate 0.48% among 65,000 | inhibition, % at 10 µM | AID 555 | purified MK, PK/LDH-coupled NADH absorbance 340 nm;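 active = ranked among the strongest by inhibition in the single 10 µM screen, a fixed top-ranked set picked for dose follow-up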
# Numbers stand for hits; n = inactive; x = not tested or not shown; + = active, no number.
SMILES,Abs 340nm,Autofluor 339,NADH enzymes,DPM-DC inhibit,Spn PMK inh,MK inhibit
CCOC(=O)c1ccccc1NC1c2ccccc2C(=O)N1c1ccc(C)cn1 (stereo not drawn),n,n,n,n,n,n
Cc1oc2ccc(O)c(CN3CCOCC3)c2c1C(=O)c1ccc(Cl)cc1,n,n,n,n,n,n
COc1ccc(OC)c(NC(=O)c2c(NC(=O)c3ccco3)sc3c2CCC3)c1,n,2.14,n,n,n,n
CCOc1ccc2[nH]c(=O)c(CN(Cc3ccc(C)cc3)C(=O)N3CCCC3)cc2c1,n,2.6,n,n,n,n
CCOC(=O)COc1ccc2c(c1)C(=O)CC(C)(c1cccnc1)O2 (stereo not drawn),n,4.8,n,x,n,n
O/N=C1/CCc2nonc2/C1=N/O,n,n,n,n,n,n
COc1ccc(N2CCN(c3nc4c(c(=O)[nH]c(=O)n4C)n3Cc3ccccc3Cl)CC2)cc1,n,n,n,n,n,n
Cc1ccc(S(=O)(=O)N2CCC(C(=O)Nc3ccccc3N3CCCCC3)CC2)cc1,n,n,n,n,n,n
Cn1c(=O)n(CCc2ccccc2)c(=O)c2c1nc1n2CCN1c1ccccc1,n,n,n,n,n,n
CCOC(=O)c1c(NC(=O)CSc2nnnn2CC)sc(C)c1C,n,n,n,n,n,n
CC1=CC2=NC(=O)CC(C)(C(=O)N(CC(=O)NC(C)(C)C)C3CCCC3)N2C=C1 (stereo not drawn),n,3.75,n,x,n,n
O=C(c1ccccc1/S(=N/S(=O)(=O)c1ccccc1)N1CCOCC1)N1CCOCC1 (stereo not drawn),n,n,n,n,n,n
CCCNC(=O)c1c(C)cc(=O)oc1C,n,2.06,n,n,n,n
CN(C)c1oc(-c2ccco2)nc1C#N,n,4,n,x,n,n
O=C(O)c1cc(-c2ccccc2)nc2ccccc12,n,n,n,n,n,n
Cc1cc(N(C)C)c(C#N)c(N2CCOCC2)n1,n,n,n,n,n,n
O=C(CN(Cc1ccc2c(c1)OCO2)C(=O)CSc1nc2ccccc2o1)NC1CCCCC1,n,n,n,n,n,n
CCc1cc2c(=O)c(-c3nc4ccccc4n3C)coc2c(CN2CCN(C)CC2)c1O,n,2.6,n,n,n,n
COc1cc(CN2CCN(c3cccc(Cl)c3)CC2)cc(OC)c1OC,n,n,n,n,n,n
Cc1cc(N2CCCCC2)n2ncc(-c3ccccc3)c2n1,n,2.5,n,n,n,n
CCn1c(=O)c(C(=O)Nc2nc3ccccc3[nH]2)c(O)c2ccccc21,n,2.4,n,n,n,n
Cc1c(NC(=O)C2CCN(S(=O)(=O)c3ccccc3)CC2)c(=O)n(-c2ccccc2)n1C,n,n,n,+,n,n
Cn1c(=O)c2c(SCC(=O)NCc3ccco3)nc(CC(C)(C)C)nc2n(C)c1=O,n,n,n,n,n,n
O=C(CCSc1nc(-c2ccc3c(c2)OCO3)cc(C(F)(F)F)n1)NCc1ccco1,n,2.2,n,x,28.0,n
COC(=O)c1cc(NC(=O)Cn2c(=O)cnc3ccccc32)cc(C(=O)OC)c1,n,n,n,n,n,n
SMILES,Abs 340nm,Autofluor 339,NADH enzymes,DPM-DC inhibit,Spn PMK inh,MK inhibit
Cc1oc2cc(O)ccc2c(=O)c1Oc1ccccc1Br,n,2.2,n,x,n,n
CCc1c(C)c2ccc(OCC(=O)N(C)C)c(C)c2oc1=O,n,3.5,n,x,n,n
Clc1ccc2nc(NC3=NCN(CCN4CCOCC4)CN3)nc(-c3ccccc3)c2c1,n,2.2,n,n,n,n
CCOc1ccc(-c2nnn(CC(=O)Nc3cccc(OC)c3)n2)cc1OCC,n,n,n,n,n,n
COc1ccc(NC(=O)Cn2nnc(-c3ccccc3NC(=O)c3cccs3)n2)cc1,n,3.5,n,x,n,n
Cc1ccc(S(=O)(=O)c2c(N)n(CC3CCOC3)c3nc4ccccc4nc23)cc1 (stereo not drawn),n,2.09,n,x,n,n
CC1(C)Cc2nc3sc4c(N(CCO)CCO)ncnc4c3cc2CO1,n,2.3,n,x,n,n
O=C(NCCC1=CCCCC1)C1CCN(S(=O)(=O)c2cccc3nsnc23)CC1,n,n,n,n,n,n
O=C(NCc1ccccc1)N(Cc1nc2ccccc2c(=O)[nH]1)C1CCCC1,n,3.8,n,x,n,n
CCOC(=O)c1[nH]c2ccccc2c1NC(=O)c1ccc2c(c1)OCO2,n,n,n,n,n,n
O=C1CN(C(=O)COC(=O)C2=COCCO2)c2ccccc2N1,n,n,n,n,n,56
CCC1(CC)Nc2ccccc2C(=O)N1c1ccc(NC(C)=O)cc1,n,3.7,n,x,n,n
O=C(O)c1ccccc1S,n,n,n,n,n,n
Cc1cccc(N2CCN(C(=O)Cc3c(C(=O)O)[nH]c4ccc(Cl)cc34)CC2)c1C,n,n,n,n,n,n
Cn1nc(-c2ccc(Cl)cc2)c2cc(C(=O)N3CCN(C(=O)c4ccco4)CC3)sc21,n,n,n,n,n,n
O=C(O)c1cnn2c(C(F)(F)F)cc(-c3ccco3)nc12,n,n,n,n,n,n
O=C(CCCCCn1c(SCc2ccncc2)nc2ccccc2c1=O)NCc1ccco1,n,n,n,n,n,n
CC(C)Cc1cc(-c2ccco2)c(C#N)c(N)n1,n,2.2,n,x,n,n
O=C(Nc1cccc(Cl)c1)c1cnn2cccnc12,n,n,n,n,n,n
O=C(Nc1nc(-c2cc3ccccc3oc2=O)cs1)c1ccco1,n,2.1,n,x,n,n
Cc1cc(C)n2nc3nc(N4CCCCC4)nc(-c4ccco4)c3c2n1,n,2.14,n,+,n,n
Cc1nn(-c2ccc(F)cc2)c2sc(C(=O)OC3CCOC3=O)cc12 (stereo not drawn),n,2.1,n,x,n,n
CCCCS(=O)(=O)c1sc2nc3c(cc2c1N)CCCC3,n,3.3,n,x,n,n
CCCCCn1c(=NC(=O)c2ccco2)c(C(=O)OCC)cc2c(=O)n3ccccc3nc21,n,3,n,n,n,n
N#Cc1cc2ccccc2nc1SCc1cccnc1,n,n,n,n,29.0,n
SMILES,Abs 340nm,Autofluor 339,NADH enzymes,DPM-DC inhibit,Spn PMK inh,MK inhibit
CC(=O)C1=C(C)Nc2ncnn2C1c1ccc(Cl)cc1 (stereo not drawn),n,n,n,n,n,n
c1cncc(C2Nc3ccccc3-c3nc4ccccc4n32)c1 (stereo not drawn),n,n,n,n,n,n
CCCCOc1ccc(CN2CCC(O)CC2)cc1,n,n,n,n,n,41
COCCCNC(=O)c1c(N)n(-c2ccc3c(c2)OCO3)c2nc3ccccc3nc12,n,2.7,n,n,n,n
Cc1nn(-c2ccccc2)c2sc(-c3n[nH]c(=S)o3)cc12,n,3.86,n,x,n,n
O=C(NC1CCCCCCC1)c1ccccc1O,n,3,n,n,n,n
